Screening data deposited in PubChem by University of Kansas High Throughput Screening Laboratory.
An excerpt weighted towards active compounds, which were near 3.5% of everything screened.
mHTT CaM bind: inhibitors of human mutant huntingtin-calmodulin interaction; inhibition, % at 15 µM; 190,000 compounds, 3.6% hits; AlphaScreen His-mHTT/GST-CaM binding, luminescence
Pf apPOL block: Pf-apPOL DNA polymerase inhibition; inhibition, % at 10 µM; Recombinant Pf-apPOL, molecular beacon fluorescence, 1.5 h; 210,000 compounds, 0.25% hits; AID 1794808
A number is an active result. No stated cut-off is given here; in the data, active means inhibition above about 50%; inactive means the rest.

Screening O=C(NC1CCCC1)c1cc2n(n1)CCCC2 returned mHTT CaM bind inactive and Pf apPOL block inactive.
For Cc1sc2ccn(Cc3ccc(F)cc3)c(=O)c2c1C(=O)N1CCCC(C)C1 (centres undefined) the results were mHTT CaM bind 66 and Pf apPOL block inactive.
Screening COc1ccc(CC(=O)Nc2nnc(C3CC(=O)N(c4ccccc4)C3)o2)cc1 (centres undefined) returned mHTT CaM bind 92.5 and Pf apPOL block inactive.
COC(=O)c1ccc2c(c1)C(=O)C(=Cc1ccc(SC)cc1)O2 was read as mHTT CaM bind inactive and Pf apPOL block inactive.
`COc1ccc(-c2cc3ccc(O)c(CN4CCCC4)c3oc2=O)c(OC)c1` gave mHTT CaM bind inactive and Pf apPOL block inactive.
`COCCNc1nc(SCC(=O)Nc2cccc(C(F)(F)F)c2)nc2ccccc12` gave mHTT CaM bind 67.0 and Pf apPOL block inactive.
`COc1ccc(CNC(=O)CN2C(=O)NC3(CCCCC3)C2=O)cc1` gave mHTT CaM bind inactive and Pf apPOL block inactive.
Screening Cc1c(S(=O)(=O)N2CCN(C3c4ccccc4-c4ccccc43)CC2)sc2ccc(Cl)cc12 returned Pf apPOL block inactive.
For COc1ccc(NC(=O)C2CCN(c3cc(=O)n(C)c(=O)n3C)CC2)cc1OC the results were mHTT CaM bind inactive and Pf apPOL block inactive.
For Cc1ccc(C)c(NC(=O)N2CCC3(CC2)Nc2cc(F)ccc2-n2cccc23)c1 the results were mHTT CaM bind inactive and Pf apPOL block inactive.
O=C1C(=O)N(CCCCN2C(=O)C(=O)c3ccccc32)c2ccccc21 was read as mHTT CaM bind inactive and Pf apPOL block inactive.
`O=C(Cc1ccc(F)cc1)N1CCC(c2ccn3ncc(C(=O)N4CCCCC4)c3c2)CC1` gave mHTT CaM bind inactive and Pf apPOL block inactive.
`C=CCSc1nnc2c(n1)OC(/C=C/c1ccco1)Nc1ccc(Br)cc1-2` (centres undefined) gave mHTT CaM bind 87 and Pf apPOL block inactive.
`COc1ccc(C(=O)N2CCC(c3noc(-c4ccccc4C)n3)CC2)cc1` gave mHTT CaM bind inactive and Pf apPOL block inactive.
For O=C(O)C1CSC(c2cc(F)ccc2Br)N1 (centres undefined) the results were mHTT CaM bind inactive and Pf apPOL block inactive.
For COc1cccc(CNC(=O)CCS(=O)(=O)Cc2ccccc2F)c1 the results were mHTT CaM bind inactive and Pf apPOL block inactive.
`O=[N+]([O-])c1c(Sc2ncnc3ccccc23)ccc2nsnc12` gave mHTT CaM bind inactive and Pf apPOL block inactive.
O=C(c1csc(Nc2ccccc2)n1)N1CCN(c2ccccc2F)CC1 was read as mHTT CaM bind 80 and Pf apPOL block inactive.
`Cc1ccc2c(c1)c1c(n2CC(O)CNCc2ccco2)CCCC1` (centres undefined) gave mHTT CaM bind 54.9 and Pf apPOL block inactive.
Screening CCCCN(C)C(=O)c1ccc(-c2ccc(F)cc2)s1 returned mHTT CaM bind inactive and Pf apPOL block inactive.
`Cc1cc(C)cc(NC(=O)C2CCN(c3cc(=O)n(C)c(=O)n3C)CC2)c1` gave mHTT CaM bind inactive and Pf apPOL block inactive.
Screening O=C(NC1CCCCCC1)C1CCN(c2cnc3nccnc3c2)CC1 returned mHTT CaM bind inactive and Pf apPOL block inactive.
`CC(C)C1C(=O)N(Cc2cn(Cc3ccco3)nn2)CCS(=O)(=O)N1Cc1ccc(-c2cccc(N(C)C)c2)cc1` (centres undefined) gave mHTT CaM bind 65.3 and Pf apPOL block inactive.
Screening Cn1cccc1C1CC(c2ccccc2Cl)=NN1C(=O)CN1CCOCC1 (centres undefined) returned mHTT CaM bind inactive and Pf apPOL block inactive.
`Cn1nc(C(=O)NCc2ccc(Cl)cc2)c2c1CCN(C(=O)CC1CCCC1)C2` gave mHTT CaM bind inactive and Pf apPOL block inactive.
Screening C=CCOc1ccccc1/C=C1\SC(=O)N(CN2CCOCC2)C1=O returned mHTT CaM bind inactive and Pf apPOL block inactive.
Screening O=C1S/C(=C\c2ccccc2Cl)C(=O)N1c1ccc(O)cc1 returned mHTT CaM bind 74 and Pf apPOL block inactive.
Screening COc1ccc(CCNC(=O)C2CCCN(c3ccc(-c4ccco4)nn3)C2)cc1OC (centres undefined) returned mHTT CaM bind inactive and Pf apPOL block inactive.
`COc1ccc(OC)c(NC(=O)Cn2nc3ccc(-c4ccc(Cl)cc4)nn3c2=O)c1` gave mHTT CaM bind inactive and Pf apPOL block inactive.
`CCOc1ccccc1CNC(=O)c1nc(C)n(C2CCN(S(C)(=O)=O)CC2)c1C` gave mHTT CaM bind inactive and Pf apPOL block inactive.
For O=C(Nc1ccc2c(c1)OCCO2)C1CCCN(c2cnn(Cc3ccccc3)c(=O)c2)C1 (centres undefined) the results were mHTT CaM bind inactive and Pf apPOL block inactive.
Oc1cccc(Nc2nc(-c3ccc(Cl)cc3)cs2)c1 was read as mHTT CaM bind 97 and Pf apPOL block inactive.
